From ChEMBL document CHEMBL4888484, “Replenishing the malaria drug discovery pipeline: Screening and hit evaluation of the MMV Hit Generation Library 1 (HGL1) against asexual blood stage Plasmodium falciparum ,using a nano luciferase reporter read-out” (2022)
In all, about 150,000 compounds went through this assay and about 540 (0.36%) showed an effect of 50% or more. This excerpt belongs to a sample that is enriched for strong results.

These compounds were tested on Plasmodium falciparum (assay: Primary screen in NF54 nanoGlo assay, in single point, at 2uM, 72h; a lower Z score goes with more inhibition). Conditions: timepoint 72 hour.
Type: functional, Erythrocyte

Row | Compound | % Inhibition [%] | Z score
1 | CC1(C)COc2ccc(C(=O)N3CC[C@H](O)C3(C)C)cc21 | 19 | -2.22
2 | CCOc1cc(CNC2CCCC2)cc(Br)c1OCC(=O)Nc1ccccc1OC | -12 | 1.42
3 | Nc1ccc(-c2ccc(NC3CCCC3)nn2)cn1 | -16 | 1.48
4 | CCOC(=O)c1cn(CCc2c[nH]cn2)cc(Oc2ccccc2)c1=O | 0 | -0.09
5 | c1ccc([C@@H]2CN(C3CC3)CC3(CCN(Cc4ccncc4)CC3)C2)cc1 | -1 | 0.23
6 | CCN(C(=O)COc1cccc(C)c1)[C@H](c1ccc(C)cc1)c1c[nH]c2ccccc12 | 6 | -0.77
7 | Cc1ccc(S(=O)(=O)N2CCC([C@H](NC(=O)c3ccccc3)C(=O)N3CCCC3)CC2)cc1 | -14 | 1.34
8 | COCCNc1c(-c2ccccc2)nc2sc(C(=O)NCc3cccnc3)c(C)n12 | -31 | 3.13
9 | Cc1cc(C2CCC(C(=O)NCC3CC3)CN2C(=O)NC(C)C)ccc1F (centres undefined) | 0 | 0
10 | Cc1nonc1CN1CC[C@@]2(CCCN(C3CCCCC3)C2=O)C1 | -1 | 0.17
11 | CN(C)c1ccc(NC(=O)C2(N(Cc3ccccc3)C(=O)Cn3nnc4ccccc43)CCCC2)cc1 | 5 | -0.62
12 | O[C@@H](CNc1ncnc2sccc12)c1ccc(Cl)c(F)c1 | 28 | -3.21
13 | CN(C)c1ccc(NC(=O)CCCc2ccc3[nH]c(=O)[nH]c3c2)nc1 | 0 | 0.04
14 | CCOC(=O)N1CCCC[C@H](NC2CCN(c3ccc(F)c(F)c3)CC2)C1 | 4 | -0.83
15 | Cc1cccc([C@@H](NC(=O)Nc2ncco2)C(F)(F)F)c1 | 54 | 1.59
16 | Cc1c(F)cccc1C(=O)N(C)Cc1cc(C2CC2)on1 | 1 | -0.14
17 | N#Cc1nc(C2CC2)oc1N1CCN(C(=O)CCc2ccco2)CC1 | -7 | 1.41
18 | Cc1oc(-c2ccn[nH]2)cc1S(=O)(=O)Nc1ccc(F)c(Cl)c1 | 37 | -0.01
19 | OCc1cc(CN[C@H]2CCCNc3ccccc32)ccc1F | 4 | -0.52
20 | O=C(ON1C(=O)CCC1=O)c1cccc(F)c1 | 34 | -3.87
21 | COc1ccc(Cl)cc1CNCCN(C)C | -7 | 0.59

Row | Compound | % Inhibition [%] | Z score
22 | Nc1c(-c2nc3ccccc3[nH]2)c2nc3ccccc3nc2n1Cc1ccccc1F | 78 | -5.76
23 | CN1C[C@]2(CCCN(Cc3ccc(OCC(=O)c4ccccc4)cc3)C2)CCC1=O | -5 | 0.67
24 | Cc1cnc(NC(=O)c2nc(C)oc2-c2ccccc2)[nH]1 | -10 | 1.11
25 | O=C(Nc1cc(-c2onc3c2CCCC3)cc(C(F)(F)F)c1)c1cncc(Br)c1 | 96 | -8.79
26 | O=C(Cn1cc(F)ccc1=O)N1CCc2ccccc21 | -8 | 1.07
27 | COc1ccc(Cl)cc1-c1cc(C(=O)N2CCOCC2)ccn1 | 3 | -0.54
28 | O=C(COc1ccc(Cl)cc1)NC1CCN(Cc2ccccc2)CC1 | -10 | 0.93
29 | O=C(O)[C@H]1CCN(C(=O)Cn2c(COc3ccccc3)nc3ccccc32)C1 | -10 | 0.93
30 | CCCN1C(=O)c2ccccc2N2C(=O)CC[C@@]12C(=O)Nc1nc(C)cs1 | 2 | -0.31
31 | O=C(O)CCC(=O)NC1=NN2C(=NC(c3ccccc3)=C[C@H]2c2ccc(Cl)cc2)N1 | -39 | 4.56
32 | CCOCCCNCc1ccc(F)cc1 | -10 | 1.59
33 | CCC(=O)Nc1ccc(Oc2c(C)c(C(=O)O)nn2-c2ccccc2CC)c(S(=O)(=O)NCC(C)C)c1 | 97 | -9.77
34 | C[C@H](Nc1ncc(C(F)(F)F)cc1Cl)C(N)=O | -10 | 1.96
35 | O=C(Cc1ccc(F)cc1Cl)N[C@@H](Cc1ccncc1)C1CC(O)C1 (some centres undefined) | -6 | 1.08
36 | CC(C)N(CC(=O)Nc1nccs1)Cc1ccccn1 | 65 | -10.08
37 | Cc1ccccc1Cn1cnc2c1c(=O)n(C1CCCC1)c(=O)n2-c1ccccc1 | -7 | 0.85
38 | O=C(CCc1cccc(Cl)c1)N1CC[C@H](N2CCc3ccccc3C2)C1 | -5 | 0.72
39 | CCc1ccc(CN2CCC[C@H](c3ncc[nH]3)C2)nc1 | 65 | -9.74
40 | COc1ccc(-c2c(-c3ccc(Cl)cc3)[nH]c3c2c(=O)[nH]c(=O)n3C)cc1 | -5 | 0.54
41 | Cc1cc(OC[C@@H](O)CNC(C)(C)CC(C)(C)C)cc(C)c1Cl | 51 | -6.83
42 | CCc1ncc(NC(=O)c2coc(-c3ccccc3)n2)cn1 | -21 | 2.66
